Experiments:
Experiment in all cases: PBM; 200 nM protein, PBS
Conditions in all cases: dsDNA, one strand shown
[1] = target: PROP1 (Homo sapiens, UniProt O75360 56-141)
[2] = target: PROP1 (Homo sapiens, UniProt O75360 56-141, R99H)
[3] = target: ALX3 (Homo sapiens, UniProt O95076 139-225)
[4] = target: PROP1 (Homo sapiens, UniProt O75360 56-141, F88S)
[5] = target: T1, PAX4 (Homo sapiens, UniProt O43316 9-242, F177Y)
T1 sequence: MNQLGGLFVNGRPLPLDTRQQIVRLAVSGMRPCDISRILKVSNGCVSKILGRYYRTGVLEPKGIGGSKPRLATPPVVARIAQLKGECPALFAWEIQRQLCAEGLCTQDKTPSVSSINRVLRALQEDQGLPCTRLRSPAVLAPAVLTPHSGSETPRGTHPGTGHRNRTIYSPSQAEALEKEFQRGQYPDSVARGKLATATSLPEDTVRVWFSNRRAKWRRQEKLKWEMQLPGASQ

[6] = target: VAX1 (Homo sapiens, UniProt Q5SQQ9 86-172)
Sequence of VAX1 (Homo sapiens, UniProt Q5SQQ9 86-172) (Q5SQQ9 86-172): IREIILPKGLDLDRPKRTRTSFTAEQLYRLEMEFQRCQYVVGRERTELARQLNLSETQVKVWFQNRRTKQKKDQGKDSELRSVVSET

[7] = target: VAX1 (Homo sapiens, UniProt Q5SQQ9 86-172, T142I)
Sequence of VAX1 (Homo sapiens, UniProt Q5SQQ9 86-172, T142I) (Q5SQQ9 86-172 T142I): as the sequence (Q5SQQ9 86-172) above, with T57I counted along it

[8] = target: VAX1 (Homo sapiens, UniProt Q5SQQ9 86-172, K157R)
Sequence of VAX1 (Homo sapiens, UniProt Q5SQQ9 86-172, K157R) (Q5SQQ9 86-172 K157R): as the sequence (Q5SQQ9 86-172) above, with K72R counted along it

[9] = target: T2, NKX2-4 (Homo sapiens, UniProt Q9H2Z4 175-261, R246Q)
T2 sequence: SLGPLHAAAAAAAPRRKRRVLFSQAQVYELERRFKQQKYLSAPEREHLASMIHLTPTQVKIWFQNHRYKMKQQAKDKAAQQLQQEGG

Sequence of PROP1 (Homo sapiens, UniProt O75360 56-141, F88S) (O75360 56-141 F88S): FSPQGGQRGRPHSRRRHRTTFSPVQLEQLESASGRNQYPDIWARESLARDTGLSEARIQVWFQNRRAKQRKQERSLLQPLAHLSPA
Sequence of PROP1 (Homo sapiens, UniProt O75360 56-141, R99H) (O75360 56-141 R99H): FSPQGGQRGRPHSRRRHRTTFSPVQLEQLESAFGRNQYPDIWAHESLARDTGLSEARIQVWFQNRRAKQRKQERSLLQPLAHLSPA
Sequence of PROP1 (Homo sapiens, UniProt O75360 56-141) (O75360 56-141): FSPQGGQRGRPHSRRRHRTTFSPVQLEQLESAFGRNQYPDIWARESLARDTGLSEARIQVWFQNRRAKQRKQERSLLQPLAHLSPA
Sequence of ALX3 (O95076 139-225): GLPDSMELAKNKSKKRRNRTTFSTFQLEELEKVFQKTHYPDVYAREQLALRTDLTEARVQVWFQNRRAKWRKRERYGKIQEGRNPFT

In the case of AAATACAT, the binding signal [1] is reported as 8.5 upbm affinity estimate (log intensity, higher = more binding, comparable within an allelic series) and the binding signal [2] is reported as 7.91 upbm affinity estimate (log intensity, higher = more binding, comparable within an allelic series).
For ATTGTCTC, the binding signal [1] was 7.7 upbm affinity estimate (log intensity, higher = more binding, comparable within an allelic series).
For TGAGATAA, the binding signal [3] was 9.8 upbm affinity estimate (log intensity, higher = more binding, comparable within an allelic series).
With AATTCCGA the binding signal [1] was 8.08 upbm affinity estimate (log intensity, higher = more binding, comparable within an allelic series) and the binding signal [2] was 7.85 upbm affinity estimate (log intensity, higher = more binding, comparable within an allelic series).
GATATGGA was tested, and the binding signal [3] was 9.24 upbm affinity estimate (log intensity, higher = more binding, comparable within an allelic series).
GACATTAC was tested, and the binding signal [1] was 8.23 upbm affinity estimate (log intensity, higher = more binding, comparable within an allelic series), the binding signal [2] was 7.84 upbm affinity estimate (log intensity, higher = more binding, comparable within an allelic series) and the binding signal [4] was 7.27 upbm affinity estimate (log intensity, higher = more binding, comparable within an allelic series).
GCGGACGC was tested, and the binding signal [1] was 6.53 upbm affinity estimate (log intensity, higher = more binding, comparable within an allelic series), the binding signal [2] was 6.66 upbm affinity estimate (log intensity, higher = more binding, comparable within an allelic series) and the binding signal [4] was 6.56 upbm affinity estimate (log intensity, higher = more binding, comparable within an allelic series).
With AATACTAC the binding signal [1] was 7.84 upbm affinity estimate (log intensity, higher = more binding, comparable within an allelic series).
In the case of ATCATATA, the binding signal [5] is reported as 10.6 upbm affinity estimate (log intensity, higher = more binding, comparable within an allelic series).
For GACGACAA, the binding signal [1] was 7.4 upbm affinity estimate (log intensity, higher = more binding, comparable within an allelic series).
AAAATGGG was tested, and the binding signal [1] was 7.94 upbm affinity estimate (log intensity, higher = more binding, comparable within an allelic series).
In the case of CATATTGA, the binding signal [3] is reported as 9.37 upbm affinity estimate (log intensity, higher = more binding, comparable within an allelic series).
For AATAGTCC, the binding signal [1] was 8.13 upbm affinity estimate (log intensity, higher = more binding, comparable within an allelic series).
In the case of ACTATTAT, the binding signal [3] is reported as 10.4 upbm affinity estimate (log intensity, higher = more binding, comparable within an allelic series).
In the case of ATAACATA, the binding signal [3] is reported as 9.54 upbm affinity estimate (log intensity, higher = more binding, comparable within an allelic series).
For CACGTCGC, the binding signal [1] was 6.91 upbm affinity estimate (log intensity, higher = more binding, comparable within an allelic series), the binding signal [2] was 6.79 upbm affinity estimate (log intensity, higher = more binding, comparable within an allelic series) and the binding signal [4] was 6.8 upbm affinity estimate (log intensity, higher = more binding, comparable within an allelic series).
In the case of TTACTCAA, the binding signal [1] is reported as 8.57 upbm affinity estimate (log intensity, higher = more binding, comparable within an allelic series), the binding signal [2] is reported as 7.91 upbm affinity estimate (log intensity, higher = more binding, comparable within an allelic series) and the binding signal [6] is reported as 9.78 upbm affinity estimate (log intensity, higher = more binding, comparable within an allelic series). For the same sequence, the binding signal [4] was 7.39 upbm affinity estimate (log intensity, higher = more binding, comparable within an allelic series), the binding signal [7] was 9.49 upbm affinity estimate (log intensity, higher = more binding, comparable within an allelic series) and the binding signal [8] was 9.35 upbm affinity estimate (log intensity, higher = more binding, comparable within an allelic series).
With AACAAGTG the binding signal [9] was 12.9 upbm affinity estimate (log intensity, higher = more binding, comparable within an allelic series).
For AGTTAGAG, the binding signal [1] was 7.87 upbm affinity estimate (log intensity, higher = more binding, comparable within an allelic series).
In the case of GTAATAAC, the binding signal [3] is reported as 10.7 upbm affinity estimate (log intensity, higher = more binding, comparable within an allelic series).
ATTTCCTA was tested, and the binding signal [1] was 7.97 upbm affinity estimate (log intensity, higher = more binding, comparable within an allelic series).
In the case of CCCGACAC, the binding signal [1] is reported as 6.59 upbm affinity estimate (log intensity, higher = more binding, comparable within an allelic series), the binding signal [2] is reported as 6.79 upbm affinity estimate (log intensity, higher = more binding, comparable within an allelic series) and the binding signal [6] is reported as 6.71 upbm affinity estimate (log intensity, higher = more binding, comparable within an allelic series). For the same sequence, the binding signal [4] was 6.7 upbm affinity estimate (log intensity, higher = more binding, comparable within an allelic series), the binding signal [7] was 6.92 upbm affinity estimate (log intensity, higher = more binding, comparable within an allelic series) and the binding signal [8] was 6.92 upbm affinity estimate (log intensity, higher = more binding, comparable within an allelic series).
In the case of ATCAAGTA, the binding signal [9] is reported as 12.9 upbm affinity estimate (log intensity, higher = more binding, comparable within an allelic series).
With TAAAAGTA the binding signal [3] was 9.06 upbm affinity estimate (log intensity, higher = more binding, comparable within an allelic series).
With TGTAGTAA the binding signal [1] was 8.45 upbm affinity estimate (log intensity, higher = more binding, comparable within an allelic series) and the binding signal [2] was 8 upbm affinity estimate (log intensity, higher = more binding, comparable within an allelic series).
AAGAATAT was tested, and the binding signal [1] was 8.06 upbm affinity estimate (log intensity, higher = more binding, comparable within an allelic series).
For GCATTACA, the binding signal [1] was 8.11 upbm affinity estimate (log intensity, higher = more binding, comparable within an allelic series) and the binding signal [2] was 7.66 upbm affinity estimate (log intensity, higher = more binding, comparable within an allelic series).
ACTCTTGA was tested, and the binding signal [9] was 12.9 upbm affinity estimate (log intensity, higher = more binding, comparable within an allelic series).
CGGCTCCA was tested, and the binding signal [1] was 6.66 upbm affinity estimate (log intensity, higher = more binding, comparable within an allelic series), the binding signal [2] was 6.76 upbm affinity estimate (log intensity, higher = more binding, comparable within an allelic series) and the binding signal [4] was 6.74 upbm affinity estimate (log intensity, higher = more binding, comparable within an allelic series).
ACACTCGA was tested, and the binding signal [9] was 12.9 upbm affinity estimate (log intensity, higher = more binding, comparable within an allelic series).
For ATTGTGAG, the binding signal [1] was 8.01 upbm affinity estimate (log intensity, higher = more binding, comparable within an allelic series).
CCAAACAA was tested, and the binding signal [3] was 8.78 upbm affinity estimate (log intensity, higher = more binding, comparable within an allelic series).
For AACAATCC, the binding signal [1] was 7.92 upbm affinity estimate (log intensity, higher = more binding, comparable within an allelic series).
In the case of GCTCCGCA, the binding signal [1] is reported as 6.82 upbm affinity estimate (log intensity, higher = more binding, comparable within an allelic series), the binding signal [2] is reported as 6.82 upbm affinity estimate (log intensity, higher = more binding, comparable within an allelic series) and the binding signal [4] is reported as 6.66 upbm affinity estimate (log intensity, higher = more binding, comparable within an allelic series).
For ACGGTAGG, the binding signal [1] was 6.51 upbm affinity estimate (log intensity, higher = more binding, comparable within an allelic series), the binding signal [2] was 6.62 upbm affinity estimate (log intensity, higher = more binding, comparable within an allelic series) and the binding signal [4] was 6.62 upbm affinity estimate (log intensity, higher = more binding, comparable within an allelic series).
With GGAACGCC the binding signal [1] was 6.7 upbm affinity estimate (log intensity, higher = more binding, comparable within an allelic series), the binding signal [2] was 6.87 upbm affinity estimate (log intensity, higher = more binding, comparable within an allelic series) and the binding signal [4] was 6.68 upbm affinity estimate (log intensity, higher = more binding, comparable within an allelic series).

Source: article PMC11006913
